# RPL19A-GFP yeast: alters RPL19A-GFP fluorescence in TOR pathway yeast screen | S. cerevisiae RPL19A-GFP strain, flow cytometry, 3 h; stronger effect = lower value | percent response vs DMSO, % at 10 µM | 0.3% of 330,000 active | AID 2025;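 active = percent response vs DMSO below 50%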;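 note: median channel GFP fluorescence of the barcoded RPL19A-GFP strain; ratio of sample median GFP to plate DMSO average so 100% = DMSO; lower means less RPL19A-GFP as with rapamycin TOR inhibition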
# CIT2 TOR yeast: yeast TOR pathway CIT2-GFP modulation; S. cerevisiae CIT2-GFP strain, flow cytometry, 3 h; 100 means same as DMSO wells; GFP response vs DMSO, % at 10 µM; 0.065% of 320,000 active;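 active = GFP response relative to DMSO above a set limit, near the screen mean plus 3 SD, cut at about 150% in these data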;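 note: ratio of well median GFP fluorescence to mean of DMSO wells on the plate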
# LAP4 TOR yeast: alters LAP4-GFP fluorescence in TOR pathway yeast screen | S. cerevisiae LAP4-GFP multiplex, flow cytometry GFP, 3 h; median GFP as percent of DMSO wells | GFP response vs DMSO, % at 10 µM | 0.34% of 320,000 active;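 active = GFP response vs DMSO above a set limit, about the screen mean plus 3 SD, cut at about 150% in these data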
# AGP1-GFP MLPCN: modulators of TOR pathway AGP1-GFP in S. cerevisiae. S. cerevisiae AGP1-GFP multiplex flow cytometry, 3 h; GFP as percent of DMSO wells. GFP response vs DMSO, % at 10 µM. 0.02% of 320,000 active;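 active = GFP response relative to DMSO above a set limit, near screen average plus 3 SD, cut at about 150% in these data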;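 note: median GFP channel fluorescence of the gated AGP1 strain per well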
# MEP2-GFP yeast: modulators of TOR pathway MEP2-GFP in S. cerevisiae; S. cerevisiae MEP2-GFP strain, flow cytometry GFP, 3 h; 100% = DMSO control level; GFP response vs DMSO, % at 10 µM; 0.51% of 330,000 active; AID 2016;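 active = GFP response versus DMSO above a set limit, roughly screen mean plus 3 SD, cut at about 180% in these data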;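 note: median GFP fluorescence of the barcode-gated MEP2-GFP cells per well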
# LAP4 cherry2: second confirmation of modulators of TOR reporter LAP4-GFP in yeast. shares compounds with LAP4 TOR yeast. S. cerevisiae LAP4-GFP strain, flow cytometry GFP, 3 h. GFP response vs DMSO, % at 10 µM. 20% of 590 active. AID 2621;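 active = GFP signal as percent of the solvent control above about 150%, meaning raised reporter expression, limit read from the data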;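 note: ratio of well median GFP fluorescence to plate DMSO mean so 100% = DMSO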
# MEP2-GFP pick2: yeast MEP2-GFP modulation, second cherry pick; shares compounds with LAP4 TOR yeast; S. cerevisiae MEP2-GFP strain, flow cytometry GFP, 3 h; GFP response vs DMSO, % at 10 µM; 10% of 590 active; AID 2622;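 active = GFP signal above 150% of the solvent control wells, that is a rise of more than half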;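 note: median channel GFP fluorescence of all gated yeast cells per well; ratio of median GFP to plate DMSO average so 100% = DMSO level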
# RPL19A-GFP pick2: yeast RPL19A-GFP TOR reporter modulation, second cherry pick; AID 2623; S. cerevisiae RPL19A-GFP strain, flow cytometry GFP, 3 h; stronger effect = lower value; 100% means same as DMSO wells; GFP response vs DMSO, % at 10 µM; 3% of 590 active; shares compounds with LAP4 TOR yeast;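 active = under 65% GFP response relative to DMSO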;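 note: median GFP channel fluorescence per well over the all cells gate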
# CIT2 GFP CP2: second confirmation of modulators of TOR reporter CIT2-GFP in yeast; S. cerevisiae CIT2-GFP strain, flow cytometry GFP, 3 h; DMSO control wells read 100%; AID 2624; 8% of 590 active; GFP response vs DMSO, % at 10 µM; shares compounds with LAP4 TOR yeast;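 active = GFP response vs DMSO above about 150%, limit read from the data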;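 note: median green fluorescence per well over all gated yeast cells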
# AGP1 GFP CP2: yeast AGP1-GFP TOR reporter modulation, second cherry pick; 590 tested, under 10 active; percent response vs DMSO, % at 10 µM; shares compounds with LAP4 TOR yeast; S. cerevisiae AGP1-GFP strain, flow cytometry GFP, 3 h; AID 2643;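 active = over 150 percent of DMSO response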;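 note: median GFP channel fluorescence over all cells without mother daughter split; sample median GFP divided by mean DMSO control so 100% equals DMSO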
# Yeast autofluor: compound is autofluorescent in yeast s288c cells | S. cerevisiae s288c, 520 nm autofluorescence, flow cytometry, 3 h; stronger effect = higher value; zero means same as solvent-only cells | 610 tested, under 10 active | fluorescence change (kMESF span) at 33 µM | shares compounds with LAP4 TOR yeast;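 active = fluorescence span over the dose series, or activity score, above about 33, limit read from the data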
# s288c autofl DR: yeast s288c autofluorescence artifact in dose response | shares compounds with LAP4 TOR yeast | S. cerevisiae s288c parental, compound autofluorescence, flow cytometry, 3 h | fluorescence change (span) at 33 µM | 110 tested, under 10 active | AID 488829;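 active = fluorescence change span, or the activity score built from it, above 25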
# TORC1 bypass gr: stops wildtype yeast growth while TORC1 bypass cells still grow; shares compounds with LAP4 TOR yeast; S. cerevisiae BY4741 spot growth rating, 48-72 h; stronger effect = lower value; growth rating (0-3) at 30 µM; 120 tested, under 10 active; AID 504456;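 active = growth rating at most 1 for wild type yeast while the TORC1 bypass strain still grows fully, rated 3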
# * = called active by the depositor; . = not tested or not shown. A selection: hits, their analogues and other compounds. The true share with any hit is near 0.93%.
SMILES,RPL19A-GFP yeast,CIT2 TOR yeast,LAP4 TOR yeast,AGP1-GFP MLPCN,MEP2-GFP yeast,LAP4 cherry2,MEP2-GFP pick2,RPL19A-GFP pick2,CIT2 GFP CP2,AGP1 GFP CP2,Yeast autofluor,others
COc1ccc(NC2=C(Cl)C(=O)N(CCc3ccccc3)C2=O)cc1,102,104,95,102,105,.,.,.,.,.,0,
CC(=O)Oc1ccc(N2C(=O)C3C4C=CC(CO)(O4)C3C2=O)cc1 (stereo not drawn),.,93,130,97,98,.,.,.,.,.,0.2,
COC(=O)c1ccccc1NC(=O)c1cccnc1,107,105,94,104,117,.,.,.,.,.,.,
CC1CCN(c2nc(N3CCCCC3)nc(N3CCCCC3)n2)CC1,98,91,113,98,98,.,.,.,.,.,.,
Cc1ccc(SCC(=O)NNC(=O)CCS(=O)(=O)c2ccc(C)cc2)cc1,76,87,219*,115,109,105,101,99,103,99,.,
CC(=O)N(C(C)=O)c1ncnc2c1c(-c1ccc(Cl)cc1)nn2C(C)(C)C,95,90,96,97,93,96,100,98,94,92,-0.2,
C=CC(=O)NC(C)(C)Cc1ccccc1,97,105,100,99,98,.,.,.,.,.,.,
Nn1c(SCC(=O)NCC2CCCO2)nnc1-c1ccc(OC(F)F)cc1 (stereo not drawn),109,103,104,104,112,.,.,.,.,.,.,
Cc1nc(C)c(C(=O)Nc2cccc(F)c2)s1,99,96,106,90,118,.,.,.,.,.,.,
Cc1cc(C)cc(NC(=O)CN2CCc3cc4c(cc3C2C)OCCCO4)c1 (stereo not drawn),100,99,124,88,193*,102,98,101,107,97,.,
Cc1ccccc1OCC(=O)NNC(=S)NC(=O)c1ccco1,113,107,159*,114,120,.,.,.,.,.,0.6,
O=C(NCCc1cnc[nH]1)c1ccc(-c2ccccc2)cc1,105,105,111,103,108,.,.,.,.,.,.,
CCC(c1nnnn1CCc1ccccc1)N(Cc1ccco1)Cc1cc2cccc(C)c2[nH]c1=O (stereo not drawn),107,105,108,107,111,.,.,.,.,.,.,
COc1ccc(CCC(=O)NCCNC(=O)CCc2ccc(OC)cc2)cc1,100,98,94,99,103,.,.,.,.,.,.,
COCCN1CCN(C(=O)c2ccc3oc(CCc4ccccc4)nc3c2)CC1,94,88,74,86,78,.,.,.,.,.,.,
S=c1[nH]nc(-c2cc(-c3ccccc3)n[nH]2)n1/N=C/c1ccc(Br)s1,103,102,106,122,101,.,.,.,.,.,.,
CN(CC(=O)Nc1cccc(F)c1)C(=O)CN1C(=O)C2CCCCC2C1=O (stereo not drawn),97,100,106,102,101,.,.,.,.,.,.,
CNc1nc(N)c([N+](=O)[O-])c(NCc2ccco2)n1,.,.,.,.,.,.,.,.,.,.,.,s288c autofl DR=0;TORC1 bypass gr=3
O=C1c2cccc3c(N4CCCCC4)ccc(c23)C(=O)N1c1ccccn1,102,101,105,96,108,.,.,.,.,.,.,
COc1ncnc2c1oc1nc(C)c3c(c12)CC(C)(C)OC3,98,102,107,104,92,.,.,.,.,.,.,
C[C@H](CO)N1C[C@H](C)[C@@H](CN(C)S(C)(=O)=O)Oc2ccc(NS(=O)(=O)c3ccccc3)cc2C1=O,97,91,100,94,102,.,.,.,.,.,.,
C/C(=N\NC(N)=S)C1(C)CC2(CC(C)(C)OC2=O)C(=O)O1 (stereo not drawn),97,106,104,97,98,.,.,.,.,.,.,
Cc1ccccc1N=Nc1ccc(O)c2ncccc12,97,99,178*,101,103,216*,123,102,156*,105,0.3,
CCOC(=O)COc1ccc2ccccc2c1/C=C/[N+](=O)[O-],79,89,230*,86,84,293*,114,82,118,98,0.1,
Cc1ccc(N(C(=O)c2ccc(S(=O)(=O)N3CCOCC3)cc2)C2C=CS(=O)(=O)C2)cc1 (stereo not drawn),99,94,102,98,102,.,.,.,.,.,.,
SMILES,RPL19A-GFP yeast,CIT2 TOR yeast,LAP4 TOR yeast,AGP1-GFP MLPCN,MEP2-GFP yeast,LAP4 cherry2,MEP2-GFP pick2,RPL19A-GFP pick2,CIT2 GFP CP2,AGP1 GFP CP2,Yeast autofluor,others
COc1ccccc1NC(=O)c1cc(=O)[nH]c2ccccc12,100,98,83,90,99,.,.,.,.,.,.,
CCSc1ccc(-c2nn(-c3ccccc3)cc2/C=C(/C#N)C(=O)NC)cc1,60,82,74,68,171,92,94,102,110,95,.,
N#Cc1c(NC2CCCCC2)nc(-c2ccco2)c2c1CCCC2,94,64,105,18,96,.,.,.,.,.,.,
CCOC(=O)/C(=C\c1cn(C)c2ccccc12)[N+](=O)[O-],80,57,207*,59,98,.,.,.,.,.,2.2,
Cc1nn2c(NCc3ccccn3)c3c(nc2c1-c1ccccc1)CCC3,94,70,152*,72,118,.,.,.,.,.,2.7,
O=C(Nc1nc(-c2ccccc2)cs1)c1ccco1,98,85,113,91,94,.,.,.,.,.,.,
COc1cccc(N=Nc2ccc(O)c3ncccc23)c1,103,104,180*,89,103,.,.,.,.,.,0.2,
Cc1c(CCC(=O)N[C@@H](CC(C)C)C(=O)O)c(=O)oc2cc3oc4c(c3cc12)CCCC4,112,108,103,105,110,.,.,.,.,.,.,
CCCCN(CCCNC(=O)C1CCN(C(=O)c2cc3sccc3n2C)CC1)Cc1ccccc1,96,108,94,97,95,.,.,.,.,.,.,
C[C@]12C=C[C@H](O)CC1=CCC1C2CC[C@@]2(C)C1CCC21OCCO1 (stereo partly drawn),71,84,197*,110,103,107,102,95,94,90,.,
